Bioassay records: PubChem, National Center for Advancing Translational Sciences (NCATS)
A selection: hits, their analogues and other compounds. The true share with any hit is near 18%.
TGFb SMAD3 inh: qHTS for Inhibitors of TGF-b; HepG2 CAGA-GFP TGF-b/SMAD3 reporter, GFP fluorescence, 18 h; TGF-beta stimulated, 500 pg/mL final; Potency, µM (highest dose often 46.1 µM), inactives show at the highest dose activity, negative = inhibition, usual class: inhibitors; hit rate 1.2% among 410,000; AID 588855, 2011; note: potency is the fitted concentration of half-maximal effect; % is set by controls: 0 for no effect and ±100 for the full control effect; nearly all actives have a fitted effect of over 65% in size
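TGF-beta reporter screen: HEPG2 CAGA-GFP, 1% FBS, 500 pg/mL TGF-beta final, 18 h; per-cell GFP summed per well; curves fitted and categorized by class.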
IL1B secr inh: qHTS for Inhibitors of Inflammasome Signaling: IL-1-beta AlphaLISA Primary Screen | THP-1 LPS/ATP IL-1B secretion, AlphaLISA, 16 h; active compounds read low | hit rate 4.7% among 360,000 | AID 743279, 2014 | activity change, % at 57.5 µM; in the data active = activity change below about -50%; inconclusive = mostly about -30% to -49%; note: % is set by controls: 0 for no effect and ±100 for the full control effect
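THP-1 cells pretreated 1 hr with compounds (up to 57.5 uM final), then stimulated with LPS (250 ng/mL final) plus ATP (1.25 mM final); secreted IL-1B measured by AlphaLISA after 16 hr, decreased signal indicating inhibition.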
TDP1 cell noCPT: qHTS for Inhibitors of human tyrosyl-DNA phosphodiesterase 1 (TDP1): qHTS in cells in absence of CPT; DT40 Tdp1-/- hTDP1 cells, no CPT, ATP luminescence, 48 h; Potency, µM (series often up to 46.2 µM), without a hit: top-dose activity change, negative = growth inhibition, most hits filed as inhibitors; hit rate 15% among 420,000; note: potency is the fitted concentration of half-maximal effect; % is set by controls: 0 for no effect and ±100 for the full control effect; nearly all actives have a fitted effect of over 55% in size
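Chicken DT40 Tdp1-/- cells stably complemented with human TDP1 were seeded at 400 cells/well with DMSO in place of 20 nM camptothecin. After compound pinning, cells grew at least 48 hr at 37 °C; viability read by CellTiter-Glo luminescence.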
DT40 TDP1 CPT: qHTS for Inhibitors of human tyrosyl-DNA phosphodiesterase 1 (TDP1): qHTS in cells in presence of CPT | chicken DT40 Tdp1-/-;hTDP1 cells + 20 nM CPT, ATP luminescence, 48 h | Potency, µM (doses to about 46.2 µM), for the others: at the highest dose activity change, negative = growth inhibition, hits mostly inhibitors | hit rate 12% among 420,000 | AID 686979, 2013; note: potency is the fitted concentration of half-maximal effect; % is set by controls: 0 for no effect and ±100 for the full control effect; nearly all actives have a fitted effect of over 55% in size
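Cell growth measured by CellTiter-Glo luminescence after a minimum 48 h, 37 C compound exposure with 20 nM CPT in Tdp1-knockout DT40 cells stably expressing hTDP1, seeded 400/well; qHTS titration format.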
TDP1 inh: qHTS Assay for Inhibitors of Tyrosyl-DNA Phosphodiesterase (TDP1). recombinant TDP1, AlphaScreen DNA substrate cleavage. Potency, µM (titrated, usually from 130 µM), without a hit: top-dose activity change, negative = inhibition, actives largely listed as inhibitors. hit rate 0.28% among 350,000; note: potency is the fitted concentration of half-maximal effect; % is set by controls: 0 for no effect and ±100 for the full control effect; nearly all actives have a fitted effect of over 40% in size
Target sequence (Q9NUW8 whole entry, looked up): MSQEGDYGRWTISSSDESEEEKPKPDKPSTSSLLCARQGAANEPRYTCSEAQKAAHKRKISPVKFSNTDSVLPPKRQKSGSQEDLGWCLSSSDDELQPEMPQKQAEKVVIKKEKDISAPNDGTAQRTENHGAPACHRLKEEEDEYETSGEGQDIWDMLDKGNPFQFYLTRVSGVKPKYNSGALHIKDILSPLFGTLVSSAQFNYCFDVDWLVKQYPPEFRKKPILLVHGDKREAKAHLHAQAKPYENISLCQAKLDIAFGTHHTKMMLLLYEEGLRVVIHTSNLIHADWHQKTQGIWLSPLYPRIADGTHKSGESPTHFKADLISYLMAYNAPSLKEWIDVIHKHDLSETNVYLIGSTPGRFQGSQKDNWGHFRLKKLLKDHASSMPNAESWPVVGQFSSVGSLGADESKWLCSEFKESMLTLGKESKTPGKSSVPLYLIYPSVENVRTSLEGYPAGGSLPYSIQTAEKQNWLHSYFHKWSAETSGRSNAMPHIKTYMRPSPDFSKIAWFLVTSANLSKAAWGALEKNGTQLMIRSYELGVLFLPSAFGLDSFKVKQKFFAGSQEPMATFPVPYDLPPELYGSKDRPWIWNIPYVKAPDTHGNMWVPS
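Tdp1 1 nM final; 15 min RT w/ cpd; substrate 15 nM, 5 min; beads 10 ug/ml, 10 min; AlphaScreen read. Neg ctrl: no enzyme.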
HepG2 tox: qHTS for Inhibitors of TGF-b: Cytotox Counterscreen. HepG2 CAGA-GFP viability, ATP luminescence, 18 h. Potency, µM (series often up to 46.1 µM), for the others: at the highest dose activity change, negative = cytotoxicity, actives largely listed as cytotoxic. hit rate 0.76% among 410,000; note: potency is the fitted concentration of half-maximal effect
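CellTiter-Glo luminescence gave cytotoxicity after 18 hours at 37 degrees C. The cells were HepG2 CAGA-GFP in 1% FBS DMEM, stimulated with 500 pg/mL TGF-beta after compound addition. %Activity was normalised to no-cell wells (complete cell-killing) and DMSO (no toxicity), and curves were fitted and classified.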
* = called active by the depositor; ! = not active in a repeat; [ ] = another dose, or the depositor's remark. Unless noted, calls come from the whole dose curve; as a rule, active = well fitted curve in the direction sought with a large enough effect; inconclusive = small, poorly fitted or top-dose-only effect, or another doubt; inactive = no such curve, though single readings can be large; an effect the other way counts as inactive or inconclusive.

CC1c2cc3c(cc2CCN1CC(=O)Nc1ccc(S(=O)(=O)N2CCCC2)cc1)OCCCO3 (stereo not drawn) was read as TGFb SMAD3 inh 6%, IL1B secr inh -28, TDP1 cell noCPT -25%, DT40 TDP1 CPT inconclusive, TDP1 inh 4% and HepG2 tox -7%.
`O=S(=O)(Nc1cc(O)cc2cccnc12)c1ccc(Cl)s1` gave TDP1 inh 23%.
For Cc1ccc(NC(=O)c2ccc(NCCCN3CCOCC3)c([N+](=O)[O-])c2)cc1Cl the results were TGFb SMAD3 inh -20%, IL1B secr inh -67*, TDP1 cell noCPT 21µM*, DT40 TDP1 CPT inconclusive, TDP1 inh -5% and HepG2 tox 4%.
`COc1ccc(NC(=O)C2CCCN(S(=O)(=O)c3ccc(F)cc3)C2)cc1` (stereo not drawn) gave TGFb SMAD3 inh -24%, TDP1 cell noCPT 15µM*, DT40 TDP1 CPT 15µM*, TDP1 inh 2% and HepG2 tox -36%.
For COc1ccc2c(c1)CCc1c(C(=O)NCCc3ccc(OC)c(OC)c3)noc1-2 the results were TGFb SMAD3 inh -25%, IL1B secr inh -17, TDP1 cell noCPT 13µM*, DT40 TDP1 CPT inconclusive, TDP1 inh 0% and HepG2 tox -23%.
`COc1cc(C(=O)OCC(=O)NC(=O)NCc2ccccc2)ccc1OC(F)F` gave TGFb SMAD3 inh 0%, IL1B secr inh 1, TDP1 cell noCPT -13%, DT40 TDP1 CPT 3%, TDP1 inh 1% and HepG2 tox 2%.
For N#Cc1ccccc1NC(=O)C(=O)NCCc1csc2nc(-c3cccc(F)c3)nn12 the results were TGFb SMAD3 inh -7%, TDP1 cell noCPT -28%, DT40 TDP1 CPT -20%, TDP1 inh -4% and HepG2 tox -12%.
`CC[C@](N)(CCC(=O)O)C(=O)O` gave TDP1 cell noCPT 19µM*!, DT40 TDP1 CPT -2% and TDP1 inh 1%.
`N[C@@H](C(=O)O)c1ccc(C(=O)O)cc1` gave TDP1 cell noCPT -7%, DT40 TDP1 CPT 8% and TDP1 inh -8%[56.1 µM].
For O=C(Nc1cc(Br)ccc1O)C1CC(c2ccccc2Cl)=NO1 (stereo not drawn) the results were TGFb SMAD3 inh 16µM*, IL1B secr inh -4, TDP1 cell noCPT 1%, DT40 TDP1 CPT inconclusive, TDP1 inh 2% and HepG2 tox -57%.
`C=C(C)C(=O)OCC(O)COc1ccc(C(C)(C)c2ccc(OCC(O)COC(=O)C(=C)C)cc2)cc1` (stereo not drawn) gave TGFb SMAD3 inh 5%, IL1B secr inh -64*, TDP1 cell noCPT 21µM*, DT40 TDP1 CPT 16µM* and HepG2 tox -26%.
Cc1cccc(-c2nc3nc(C)cc(NCc4ccccc4Cl)n3n2)c1 was read as TGFb SMAD3 inh inconclusive, TDP1 inh 4% and HepG2 tox -32%.
For Cc1cc(F)ccc1C(O)c1ncc(-c2ccccc2)[nH]1 (stereo not drawn) the results were TGFb SMAD3 inh -1%, IL1B secr inh 43, TDP1 cell noCPT -18%, DT40 TDP1 CPT -27% and HepG2 tox -15%.
For CC(=O)N1CCCc2cc(S(=O)(=O)N3CCCC(C(=O)Nc4cc(C)ccc4C)C3)ccc21 (stereo not drawn) the results were TGFb SMAD3 inh -28%, IL1B secr inh 14, TDP1 cell noCPT -29%, DT40 TDP1 CPT inconclusive, TDP1 inh 1% and HepG2 tox 1%.
`Cc1cccc(C(=O)Nc2ccc(OCc3cc(=O)n4ccsc4n3)cc2)c1` gave TGFb SMAD3 inh 2%, TDP1 cell noCPT -23%, DT40 TDP1 CPT -29%, TDP1 inh 4% and HepG2 tox 0%.
Screening CCc1ccc(-n2c(=O)c3cccnc3n2CC(=O)Nc2cc(OC)ccc2OC)cc1 returned TGFb SMAD3 inh 28%, TDP1 cell noCPT inconclusive, DT40 TDP1 CPT inconclusive, TDP1 inh 0% and HepG2 tox 9%.
Screening Cc1ccc(NC(=O)C(C)Sc2n[nH]c(CNc3ccccc3)n2)cc1 (stereo not drawn) returned TGFb SMAD3 inh 1%, IL1B secr inh -25, TDP1 cell noCPT -6%, DT40 TDP1 CPT inconclusive and HepG2 tox -12%.
`Cc1cccc(OCCNc2cc(N3CCN(C)CC3)ccc2[N+](=O)[O-])c1` gave TGFb SMAD3 inh 9%, IL1B secr inh inconclusive, TDP1 cell noCPT 23µM*, DT40 TDP1 CPT inconclusive, TDP1 inh 7% and HepG2 tox 13%.
For Cc1ccc(NC(=O)CN2C(=O)NC(C)(c3ccc(Cl)cc3)C2=O)cc1S(=O)(=O)N1CCOCC1 (stereo not drawn) the results were TGFb SMAD3 inh inconclusive, IL1B secr inh -5, TDP1 cell noCPT 18µM*, DT40 TDP1 CPT 21µM*, TDP1 inh 6% and HepG2 tox -30%.
`COc1ccc(-c2cc(=O)oc3c(C)c(OC(C)C(=O)Nc4ccc(CN5CCOCC5)cc4)ccc23)cc1` (stereo not drawn) gave TGFb SMAD3 inh inconclusive, IL1B secr inh -20, TDP1 cell noCPT inconclusive, DT40 TDP1 CPT inconclusive, TDP1 inh 6% and HepG2 tox -31%.
Screening Cc1ccc(C23CC4CC(CC(CC(=O)NC(C)(C)CO)(C4)C2)C3)cc1 returned TGFb SMAD3 inh inconclusive, IL1B secr inh 34, TDP1 cell noCPT 15µM*, DT40 TDP1 CPT 26µM* and HepG2 tox -30%.
`Cc1nn(C(=O)c2nn(C)cc2Cl)c(C)c1Br` gave TGFb SMAD3 inh 1%, IL1B secr inh -22, TDP1 cell noCPT inconclusive, DT40 TDP1 CPT -2%, TDP1 inh -9% and HepG2 tox 4%.
O=[N+]([O-])c1cccc(/C=C/c2ccc3cccc(O)c3n2)c1 was read as TGFb SMAD3 inh 0%, IL1B secr inh 42, TDP1 cell noCPT 3.7µM*, DT40 TDP1 CPT 4.6µM* and HepG2 tox -25%.
